In PubChem BioAssay (NCI):
This is part of a sample that, as a whole, favours compounds with a hit. Of some 79,000 tested, about 15% had one in any assay. A number with no mark means an inactive call. The source made the active and inactive calls. No stated cut-off is given here; in the data, active means growth inhibition above about 70%; inactive means the rest.

Assay: NCI Yeast Anticancer Drug Screen. Data for the rad52 strain (AID 147);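 further: 0% = growth of vehicle-treated control cultures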
Conditions: S. cerevisiae rad52 mutant growth inhibition, hits give high values
Procedure: Growth inhibition of yeast strains with defined genetic alterations is measured as a screen for potential anti-cancer activity. Selected strains with alterations in DNA damage repair or cell cycle control were exposed to compounds and growth inhibition was measured relative to vehicle treated controls. The strain used in this assay is rad52

| Compound | growth inhibition (at 1.2 µM) | growth inhibition (at 3.7 µM) | growth inhibition (at 11.0 µM) | growth inhibition (at 33.0 µM) | growth inhibition (at 100.0 µM) |
| --- | --- | --- | --- | --- | --- |
| CCOC(=O)[C@H]1Nc2ccccc2C2c3ccccc3CC21 (stereo not given in full) | -39% | -44% | -10% | 55% | 76% (active) |
| COC(=O)C1=C(C)NC(C)=C(C(=O)OC)C1c1cccc(/[N+]([O-])=C/c2ccccc2)c1 | 1% | 2% | 9% | 23% | 90% (active) |
| OC(c1ccc(F)cc1)(c1ccc(F)cc1)C1CC1 | -39% | -58% | -47% | 12% | 76% (active) |
| CCCCCCCCNC(=O)C1=C(C)NC(C)=C(C(=O)NCCCCCCCC)C1 | 0% | 1% | 3% | -4% | 3% |
| Cc1ccc(S(=O)(=O)NC(=O)NC2=NC(C)(C)N(c3ccc(Cl)c(Cl)c3)C(N)=N2)cc1 | -2% | -2% | -1% | -3% | -3% |
| O=C1Nc2ccccc2/C1=C/COc1ccccc1 | 1% | 8% | 27% | 90% (active) | 98% (active) |
| O=C([O][Sn]([O]C(=O)c1ccccc1)([c]1ccccc1)[c]1ccccc1)c1ccccc1 | 23% | 21% | 22% | 46% | 81% (active) |
| CC1(C)[C@@H]2CC[C@]1(C)[C@H](OC(=O)CSC#N)C2 | 0% | 3% | 20% | 83% (active) | 95% (active) |
